Screening results (PubChem BioAssay)
DAX1 inh-1 – inhibitors of DAX1 repression of SF-1 activated StAR promoter | AID 652010 | inhibition, % at 6.8 µM | 1.1% of 370,000 active | HEK293T StAR-luciferase reporter, SF-1/DAX-1 repression relief;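 active = inhibition above the mean over all tested compounds plus 3 SD, cut at about 3.6% in these data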;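 also: 0% = DAX-1 cells with DMSO and 100% = cells lacking DAX-1 with DMSO; higher inhibition means more luminescence from relief of DAX-1 repression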
SMARCA2 activ – activators of SMARCA2 function | 1% of 370,000 active | activation, % at 9.1 µM | AID 652017 | MG213 cells, MMTV-luciferase reporter, dexamethasone, overnight; in the data active = activation above about 7.8%;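 also: 0% = vehicle wells and 100% = reference activator wells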
hgDAF12 agonist – hgDAF-12 agonism, primary luciferase screen; HEK293 GAL4-hgDAF12 UAS-luciferase reporter, agonist luminescence; normalized to butyrate control; activation, % at 6.8 µM; 1.8% of 370,000 active; AID 687014;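 active = activation above a cutoff set at the mean of all screened compounds plus 3 SD, cut at about 10% in these data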;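 also: 0% = DMSO wells and 100% = sodium butyrate wells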
DAX1 inh-2 – NR0B1 (DAX1) inhibition | inhibition, % at 6.75 µM | AID 504766 | P51843 | 0.99% of 340,000 active | HEK293 Gal4-DAX1 luciferase reporter, luminescence;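 active = inhibition above the mean over all tested compounds plus 3 SD, cut at about 4.2% in these data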;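 also: 0% = DAX1-transfected cells with DMSO and 100% = empty-vector control cells with DMSO; inhibition shows as a rise in luminescence from relieved DAX1 repression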
Target sequence (P51843 207-470 limits assumed): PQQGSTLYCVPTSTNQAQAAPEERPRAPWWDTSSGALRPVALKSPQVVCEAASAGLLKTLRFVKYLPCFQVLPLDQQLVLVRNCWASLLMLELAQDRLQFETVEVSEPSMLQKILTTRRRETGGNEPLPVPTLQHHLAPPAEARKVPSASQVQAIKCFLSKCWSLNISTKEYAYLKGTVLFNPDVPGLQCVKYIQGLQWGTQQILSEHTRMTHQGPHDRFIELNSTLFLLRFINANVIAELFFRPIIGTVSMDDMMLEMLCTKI
hcDAF-12 act – activators of H. contortus DAF-12 nuclear receptor; HEK293 hcDAF-12 lit1-tk-luc reporter, luminescence; 0% DMSO, 100% Δ7-dafachronic acid; activation, % at 6.8 µM; 1.4% of 370,000 active; AID 652067;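 active = activation above the mean of all tested compounds plus 3 SD, cut at about 5.5% in these data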;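 also: 100% = response to 3 µM Δ7-dafachronic acid high control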
ssDAF-12 act – S. stercoralis DAF-12 activation, primary screen. activation, % at 6.8 µM. HEK293 ssDAF-12/GRIP1 lit1-tk-luc reporter, luminescence; % of 3 µM dafachronic acid response. 1% of 370,000 active. AID 652126;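 active = activation above the mean over all tested compounds plus 3 SD, cut at about 0.9% in these data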;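 also: 0% = DMSO-only wells and 100% = 3 µM delta7-dafachronic acid wells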
DAX1 conf – NR0B1 (human) inhibition, confirmation; AID 652134; shares compounds with DAX1 inh-1; HEK293T StAR-promoter luciferase reporter, SF-1/DAX-1 repression; inhibition, % at 6.8 µM; 87% of 2,400 active;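 active = inhibition above the average of every tested compound plus 3 SD, cut at about 3.8% in these data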;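 also: 0% = DAX-1 cells with DMSO and 100% = no DAX-1 control cells with DMSO; active compounds raise luminescence by relieving repression of the StAR reporter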
SF1 AF2mut Luc – counter-screen for DAX1 inhibitors: nonselective inhibitors with SF-1 AF2 mutant | shares compounds with DAX1 inh-1 | HEK293 StAR-luciferase, luminescence | inhibition, % at 6.8 µM | 78% of 2,400 active | AID 652136;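 active = inhibition above the mean of all tested compounds plus 3 SD, cut at about 3% in these data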;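 also: 0% = DAX-1 transfected cells with DMSO and 100% = cells without DAX-1 with DMSO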
* hit, by the source's call; x = not tested or not shown. The list is not random: actives were taken first. Their share in the collection is about 4.8%.

SMILES	DAX1 inh-1	SMARCA2 activ	hgDAF12 agonist	DAX1 inh-2	hcDAF-12 act	ssDAF-12 act	DAX1 conf	SF1 AF2mut Luc
Clc1ccc(-c2cn3cc(Br)ccc3n2)cc1Cl	8.0*	2	23*	2	14*	3.0*	13*	5.2*
COc1cccc(CNCCNC(=O)c2ccco2)c1OC	0	1	-4	-2	-1	-1	x	x
O=C(NC1CCCC1)C1c2ccccc2OCC(=O)N1Cc1ccccn1 (stereo not drawn)	-1	3	0	x	-1	-1	x	x
CCCN1CCCCC(NC(=O)COCc2ccccc2)C1=O (stereo not drawn)	1	-3	1	x	0	-1	x	x
O=C(CCc1ccccc1)N[C@H]1[C@@H](OC(=O)c2cccnc2)CCC[C@@]12C(=O)N(Cc1ccccc1)c1ccccc12	-2	-6	-8	x	-5	-2	x	x
Cc1cc(NC(=O)c2cccc(COc3ccc(Br)cc3)c2)no1	4.5*	5	12*	-3	4	0	4.0*	4.6*
CN1[C@@H](Cc2ccccc2)COc2cccc(N3CCSCC3)c2S1(=O)=O	0	-2	0	x	3	-1	x	x
COc1cc2ccccc2cc1C(=O)Nc1ccc(C)cn1	5.5*	4	11*	1	5.7*	0	13*	6.8*
COC(=O)[C@]12C[C@H](CC(=O)NCc3ccc(C)o3)C(=O)N(Cc3ccccc3)C1=C[C@H](C(C)(C)C)O[C@@H]2C	0	-6	0	x	-1	-1	x	x
O=C(C[n+]1ccc2ccccc2c1)c1ccc2ccc3ccccc3c2c1	5.3*	-1	2	x	1	-1	-3	-1
Cc1ccnc(NC(=O)CCNC(=O)c2ccccc2Cl)c1	5.0*	2	6	2	4	0	8.5*	5.6*
COC(=O)[C@]12C[C@H](CC(=O)NCC3CCCCC3)C(=O)N(Cc3ccc(Cl)cc3Cl)C1=C[C@H](C(C)C)O[C@@H]2C1CC1	0	-1	2	x	-1	-2	x	x
Nc1ncnc2c1ncn2[C@@H]1O[C@H](C(=O)N[C@@H](CCc2ccccc2)C(=O)N2CCN(CC(=O)N3CCCC3)CC2)[C@@H](O)[C@H]1O	0	1	2	x	2	-1	x	x
COc1ccc(Cn2cc(COC(=O)Nc3ccc(F)cc3)nn2)cc1	0	-4	1	x	-2	-1	x	x
CC1=C(c2ccccc2)C(=O)C(C)(C)CC1=O	0	-3	-2	x	1	-1	x	x
COc1ccc2oc(C(=O)NCCC(C)C)c(C)c2c1	6.1*	2	9	2	5	0	14*	6.2*
CCCCn1c(N)c(N(C)C(=O)c2ccc(Br)o2)c(=O)[nH]c1=O	4.6*	2	1	0	1	-1	0	2
Cc1cc2nc(-c3ccc(C#N)cc3)c(Cc3cccc(F)c3)n2c(C)c1Br	0	-2	2	x	3	-2	x	x
Cc1ccnc(NC(=O)CNC(=O)c2sc3ccccc3c2Cl)c1	10*	2	10	1	5	0	11*	7.2*
CCOc1ccc(-n2c(SCC(=O)c3ccc4ccccc4c3)nnc2-c2ccco2)cc1	-1	-4	1	x	-2	-2	x	x
O=C(c1ccc(-c2ccccc2Cl)o1)N1CCCCCCC1	5.4*	3	11*	4	2	0	8.4*	6.1*
Cc1c(Cl)c([N+](=O)[O-])nn1CC(=O)N1CCCC1	0	1	-1	1	-1	-1	x	x
O=C1CC(c2ccccc2)CC2=C1C1(CCCC1)N=C(Nc1nc3ccccc3o1)N2 (stereo not drawn)	4.5*	-1	4	x	3	-1	1	-1
O=C(CSc1nnc(NC(=O)c2c(F)cccc2F)s1)NCc1ccco1	1	-2	0	1	-1	-1	x	x
COc1cc(F)ccc1Oc1cccc2c1S(=O)(=O)N([C@H](C)c1ccccc1)C[C@@H](COCc1ccccc1)O2	0	-2	-1	x	0	-1	x	x
SMILES	DAX1 inh-1	SMARCA2 activ	hgDAF12 agonist	DAX1 inh-2	hcDAF-12 act	ssDAF-12 act	DAX1 conf	SF1 AF2mut Luc
Cc1ccc(OCC(=O)Nc2ccon2)c([N+](=O)[O-])c1	5.3*	5	6	2	3	0	6.5*	3.7*
Cc1ccnc(NC(=O)CC(NC(=O)c2ccccc2Cl)c2ccccc2)c1 (stereo not drawn)	6.1*	1	11*	3	2	0	7.0*	7.0*
CCOc1ccc(NS(=O)(=O)c2ccc(C(=O)NCC(c3ccc(OC)cc3)N3CCCC3)cc2)cc1 (stereo not drawn)	7.5*	0	0	1	0	0	7.0*	4.9*
COc1ccc(N=[N+]([O-])c2ccc(OC)cc2)cc1	7.9*	1	9	1	5	1	16*	6.8*
CC(C)CN1CN2Cc3cc(F)ccc3C2CS1(=O)=O (stereo not drawn)	-1	-2	1	x	2	0	x	x
COC(=O)c1ccc2nc(-c3cccc(Cl)c3)c(Cc3ccccc3C(F)(F)F)n2c1	1	1	3	x	-1	0	x	x
Cn1ccc2c(-c3ccc(C(N)=O)cc3)cc3c(c21)C1CCC3O1 (stereo not drawn)	4.6*	-5	-4	x	0	-1	1	0
CC(=O)c1c(C)[nH]c(C(=O)Nc2ccc(C)c(S(=O)(=O)N(C)C)c2)c1C	13*	5	10*	4	5	1.0*	15*	6.7*
Cc1ccc2c(c1)-c1nc3ccccc3cc1C2=NC1CCCCC1	4.8*	9.5*	19*	4	13*	1.6*	4.0*	2
COc1ccc(-c2coc3cc(OC4OC(CO)C(O)C(O)C4O)cc(O)c3c2=O)cc1 (stereo not drawn)	11*	4	11*	2	5	0	11*	5.7*
COc1ccc(C(=O)COC(=O)c2cccc(-n3cnnn3)c2)c(OC)c1	4.6*	5	10	0	4	-1	7.8*	4.4*
CCOC(=O)[C@@]12CCCC3=C1N(CCC3)C(=O)[C@H]2CC(=O)NCC12CC3CC(CC(C3)C1)C2	0	-1	-2	x	0	-1	x	x
CCN(CC)CCCn1c2c(c(SCC(=O)Nc3cccc(C)c3C)nc1=O)CCC2	7.2*	0	2	1	2	-1	7.7*	6.3*
